The nature of assay [1]: NFAT Signaling Pathway (AID 444; active = well fitted curve in either direction with a large enough effect, not every such curve was filed as active;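 note: carbachol stimulus at about its EC50 of 1 µM final; % is set by controls: 0 for no effect and ±100 for the full control effect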). The settings on record: Jurkat NFAT-bla M1, carbachol, beta-lactamase ratio, 5 h; at 17.2 µM (top of the series). In outline:
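Jurkat cells with NFAT-driven β-lactamase reporter and co-expressed M1 receptor, stimulated with carbachol (final 1 uM, ~EC50), compound titration, 5 h at 37 °C. CCF4 loaded 1 h at RT; 460/530 nm ratio gave %activity and AC50.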

The target of assay [2] is Mitogen-activated protein kinase 10 (Mus musculus) (UniProt Q61831). In words: JNK3 AlphaScreen Assay (AID 530; active = well fitted curve in either direction with a large enough effect, not every such curve was filed as active;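 note: kinase came from lysate of stimulated human HepG2 cells; signal reports phosphorylation of biotinylated GST-cJun 1-79 at Ser73 with 10 µM ATP; % is set by controls: 0 for no effect and ±100 for the full control effect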). The settings on record: JNK3 lysate, c-Jun phosphorylation; series mostly up to 57.1 µM. In outline:
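Pre-activated (IL-1β/TNFα) JNK3 in HepG2 lysates phosphorylates biotin-GST-cJun(1-79), 10 uM ATP; anti-phospho-cJun(Ser73) AlphaScreen read at room temperature, pH 7.6 Tris buffer. Compounds pre-incubated 15 min as titrations.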

Assay [3] in a line: qHTS Assay for Lipid Storage Modulators (AID 1519; calls by dose curve; for activity change, negative = inhibition: % is set by controls: 0 for no effect and ±100 for the full control effect). To be noted: Drosophila S3 cells, BODIPY lipid droplet/cell ratio, laser cytometry, cells loaded with oleic acid. In outline: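 Cells seeded at 5,000 per well were treated with compounds over a concentration series and loaded with oleic acid (400 uM, as added). Lipid droplet fluorescence (488 nm excitation, 500-530 nm channel) was read by laser-scanning cytometry and normalized to 20 uM Triacsin C.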
A general note: qHTS replaces the single test concentration by a dilution series.

Assay [4] deals with Cytochrome P450 3A4 (Homo sapiens) (UniProt P08684). Put plainly: qHTS Assay for Activators of Cytochrome P450 3A4 (AID 885). Note: nearly all actives have a fitted effect of over 65% in size. To be noted: recombinant CYP3A4, Luciferin-PPXE luminescence, 60 min; series mostly up to 57.1 µM. In outline: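 Quantitative HTS format: compounds preincubated with 20nM human CYP3A4 and Luciferin-PPXE substrate at KM, reaction started by NADPH regeneration, stopped after 60 min, luciferase luminescence read 20 min later.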
Sequence of Cytochrome P450 3A4 (Homo sapiens) (P08684 whole entry, looked up): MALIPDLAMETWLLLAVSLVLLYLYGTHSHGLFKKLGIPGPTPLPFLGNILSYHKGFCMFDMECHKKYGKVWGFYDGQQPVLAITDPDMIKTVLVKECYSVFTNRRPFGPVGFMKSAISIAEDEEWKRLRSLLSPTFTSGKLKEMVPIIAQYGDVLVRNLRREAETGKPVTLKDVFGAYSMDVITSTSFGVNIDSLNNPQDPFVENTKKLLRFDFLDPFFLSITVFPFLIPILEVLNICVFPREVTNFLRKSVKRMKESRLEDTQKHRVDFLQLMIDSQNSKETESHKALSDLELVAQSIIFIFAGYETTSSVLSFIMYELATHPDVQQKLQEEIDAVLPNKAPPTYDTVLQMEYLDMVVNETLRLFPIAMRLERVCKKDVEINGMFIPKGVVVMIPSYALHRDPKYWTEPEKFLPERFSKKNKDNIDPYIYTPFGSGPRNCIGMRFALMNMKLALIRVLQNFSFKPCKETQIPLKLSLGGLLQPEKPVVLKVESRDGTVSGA

Assay [5] can be described thus: Confirmation and Secondary Assay for Modulators of Hemoglobin Beta Chain Splicing at IVS2 705 locus (AID 930).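 Note: HeLa cells stably expressing the EGFP-705 splicing reporter; GFP fluorescence per well restored by corrected splicing of the IVS2-705 intron in EGFP; % of control where 0% means no effect.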 The settings on record: HeLa EGFP-705 splicing reporter, GFP fluorescence, 48 h; series mostly up to 46.1 µM. In outline: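 Per-well GFP, captured at 1 x 8 µm resolution with 488 nm excitation, served as the read-out for HeLa EGFP-705 cells incubated 2 days with test compound versus DMSO.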

The target in assay [6] is Peroxisome proliferator-activated receptor alpha (Homo sapiens) (UniProt Q07869). Put plainly: qHTS assay for small molecule agonists of the peroxisome proliferator-activated receptor alpha (PPARalpha) signaling pathway (AID 651778). Note: % of control where 0% means no effect. The settings on record: PathHunter PPARalpha complementation, chemiluminescence, 6 h; stronger effect = higher value. In outline: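 Enzyme-fragment complementation assay in which ligand-bound PPARalpha translocates and forms an active enzyme that generates chemiluminescence. Cells were plated overnight, exposed to compound for 6 hr at 37 C, and then given detection reagent for 60 min at room temperature.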
Sequence of Peroxisome proliferator-activated receptor alpha (Homo sapiens) (Q07869 whole entry, looked up, the tested form may be a part): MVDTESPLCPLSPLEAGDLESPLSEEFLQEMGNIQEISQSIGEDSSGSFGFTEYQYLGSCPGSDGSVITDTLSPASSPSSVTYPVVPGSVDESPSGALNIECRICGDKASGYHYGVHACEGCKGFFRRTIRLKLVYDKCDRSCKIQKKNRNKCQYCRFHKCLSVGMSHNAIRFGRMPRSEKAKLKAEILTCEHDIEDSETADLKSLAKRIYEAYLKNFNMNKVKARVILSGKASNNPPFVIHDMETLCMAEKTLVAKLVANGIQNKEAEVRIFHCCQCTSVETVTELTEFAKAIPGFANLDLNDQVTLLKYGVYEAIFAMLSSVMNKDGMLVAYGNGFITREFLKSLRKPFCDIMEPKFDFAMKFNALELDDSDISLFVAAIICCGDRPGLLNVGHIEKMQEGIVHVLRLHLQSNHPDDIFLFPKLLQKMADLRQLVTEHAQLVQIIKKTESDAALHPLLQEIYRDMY

A short description of assay [7]: qHTS assay for cell viability of HEK293 cells (AID 743288). Note: nearly all actives have a fitted effect of over 50% in size. Note: potency is the fitted concentration of half-maximal effect. The settings on record: ATP luminescence (CellTiter-Glo), 18 h; max response: stronger effect = lower value. In outline: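 Parental HEK293 cells were seeded at 2,000 cells/well, rested at least 5 h at 37 C, then exposed to compounds in DMSO for 18 h at 37 C. Viability was read as ATP-dependent luciferase luminescence after 30 min at room temperature.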

The target of assay [8] is Ubiquitin carboxyl-terminal hydrolase 1 (Homo sapiens) (UniProt O94782). In words: Inhibitors of USP1/UAF1: Pilot qHTS (AID 504865).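 Note: rhodamine fluorescence freed from ubiquitin-rhodamine substrate followed over time; top concentration of the series differs between compounds; % is set by controls: 0 for no effect and ±100 for the full control effect; nearly all actives have a fitted effect of over 35% in size.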 The settings on record: purified USP1/UAF1, Ub-rhodamine cleavage fluorescence; series mostly up to 114 µM. In outline: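 USP1/UAF1 complex (1nM) preincubated with compound 15 min at room temperature, then Ub-Rho substrate (150nM final) added. Fluorescence read kinetically at 480/540 nm, 6 reads every 60 seconds. Buffer: 50mM HEPES pH 7.8, 0.5mM EDTA, 0.1 mg/ml BSA, 1mM TCEP, 0.01% Tween-20.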
Sequence of Ubiquitin carboxyl-terminal hydrolase 1 (Homo sapiens) (O94782 whole entry, looked up): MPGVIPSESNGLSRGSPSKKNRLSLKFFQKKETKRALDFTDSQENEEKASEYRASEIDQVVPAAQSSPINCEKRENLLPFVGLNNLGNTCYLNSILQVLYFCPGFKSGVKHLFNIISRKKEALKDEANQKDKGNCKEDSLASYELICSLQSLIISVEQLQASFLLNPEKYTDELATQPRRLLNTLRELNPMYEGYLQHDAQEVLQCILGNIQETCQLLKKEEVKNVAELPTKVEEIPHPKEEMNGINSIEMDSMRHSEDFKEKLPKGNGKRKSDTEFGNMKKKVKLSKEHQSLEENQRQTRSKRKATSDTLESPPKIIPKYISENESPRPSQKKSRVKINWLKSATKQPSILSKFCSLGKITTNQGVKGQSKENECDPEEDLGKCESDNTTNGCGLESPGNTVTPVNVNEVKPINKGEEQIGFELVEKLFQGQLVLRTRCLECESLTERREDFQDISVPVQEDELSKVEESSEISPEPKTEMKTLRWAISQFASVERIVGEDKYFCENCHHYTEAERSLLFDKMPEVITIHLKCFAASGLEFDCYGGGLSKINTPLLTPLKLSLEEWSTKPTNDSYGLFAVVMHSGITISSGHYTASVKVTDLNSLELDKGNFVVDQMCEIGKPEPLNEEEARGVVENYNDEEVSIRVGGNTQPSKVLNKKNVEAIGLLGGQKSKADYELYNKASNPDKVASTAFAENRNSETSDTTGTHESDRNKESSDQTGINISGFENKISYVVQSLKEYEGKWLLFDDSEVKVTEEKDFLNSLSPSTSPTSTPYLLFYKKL

The target in assay [9] is Cytochrome P450 3A4 (Homo sapiens) (UniProt P08684). Put plainly: qHTS Assay for Inhibitors and Substrates of Cytochrome P450 3A4 (AID 884). Note: % is set by controls: 0 for no effect and ±100 for the full control effect; nearly all actives have a fitted effect of over 50% in size. The settings on record: recombinant CYP3A4, Luciferin-PPXE luminescence; series mostly up to 57.1 µM. In outline: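 20 nM human CYP3A4 with 25 uM Luciferin-PPXE (at KM) in 200 mM KPO4, preincubated 10 min with compound; NADPH regeneration started a 60 min RT reaction. Luciferin detected by luminescence, normalized to 57 uM ketoconazole as full inhibition.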

The nature of assay [10]: Confirmation and Secondary Assay for Modulators of Hemoglobin Beta Chain Splicing at IVS2 654 locus (AID 910).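 Note: HeLa cells stably carrying EGFP split by mutant beta-globin IVS2-654 intron; % of control where 0% means no effect.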 The settings on record: HeLa EGFP-654 splicing reporter, GFP fluorescence, 48 h; series mostly up to 46.1 µM. In outline:
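HeLa cells stably expressing EGFP interrupted by β-globin IVS2-654 intron, seeded overnight in Opti-MEM/2% FCS, then treated 2 days at 37 °C. Restored splicing read as total peak GFP intensity per well by laser scanning cytometry (488 nm excitation, 500–520 nm emission); 500 nM antisense PNA as control.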

Assay [11] deals with Cytochrome P450 1A2 (Homo sapiens) (UniProt P05177). In words: p450-cyp1a2 (AID 410; calls by dose curve;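 note: -100% = full effect of reference inhibitor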). The settings on record: recombinant CYP1A2, luciferin-ME demethylation, luminescence; series mostly up to 25.6 µM. In outline:
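Luminescent readout of luciferin formed from Luciferin-ME by human CYP1A2; data normalized against complete inhibition by 57 uM furafylline. Enzyme 20nM, substrate 100uM at Km, 100mM KPO4 buffer, 60 min reaction at room temperature.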

Assay [12] is described as follows: Stat Signaling Pathway (AID 446; active = well fitted curve in either direction with a large enough effect, not every such curve was filed as active;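 note: ME-180 cervical cancer cells given 40 pM IL-6 alongside compound; SIE-controlled beta-lactamase reporter measured as 460/530 nm FRET emission ratio; % is set by controls: 0 for no effect and ±100 for the full control effect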). To be noted: ME-180 (cervical carcinoma) SIE beta-lactamase reporter, IL-6 stimulated, 5 h; series mostly up to 17.2 µM. In outline:
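IL-6/STAT signaling read in ME-180 cells via an SIE beta-lactamase reporter. Stimulus was 40 pM IL-6 (its AC50) for 5 hrs, so both activation and inhibition register.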

Assay [13] deals with Glucocorticoid receptor (Homo sapiens) (UniProt P04150). In words: GR-GFP Redistribution (AID 450;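 active = compounds whose dose series gives a full or clear partial fitted curve of increased nuclear translocation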; note: potency is the fitted concentration of half-maximal effect). To be noted: U2OS GR-GFP nuclear translocation, laser cytometry, 2 h.
Sequence of Glucocorticoid receptor (Homo sapiens) (P04150 whole entry, looked up): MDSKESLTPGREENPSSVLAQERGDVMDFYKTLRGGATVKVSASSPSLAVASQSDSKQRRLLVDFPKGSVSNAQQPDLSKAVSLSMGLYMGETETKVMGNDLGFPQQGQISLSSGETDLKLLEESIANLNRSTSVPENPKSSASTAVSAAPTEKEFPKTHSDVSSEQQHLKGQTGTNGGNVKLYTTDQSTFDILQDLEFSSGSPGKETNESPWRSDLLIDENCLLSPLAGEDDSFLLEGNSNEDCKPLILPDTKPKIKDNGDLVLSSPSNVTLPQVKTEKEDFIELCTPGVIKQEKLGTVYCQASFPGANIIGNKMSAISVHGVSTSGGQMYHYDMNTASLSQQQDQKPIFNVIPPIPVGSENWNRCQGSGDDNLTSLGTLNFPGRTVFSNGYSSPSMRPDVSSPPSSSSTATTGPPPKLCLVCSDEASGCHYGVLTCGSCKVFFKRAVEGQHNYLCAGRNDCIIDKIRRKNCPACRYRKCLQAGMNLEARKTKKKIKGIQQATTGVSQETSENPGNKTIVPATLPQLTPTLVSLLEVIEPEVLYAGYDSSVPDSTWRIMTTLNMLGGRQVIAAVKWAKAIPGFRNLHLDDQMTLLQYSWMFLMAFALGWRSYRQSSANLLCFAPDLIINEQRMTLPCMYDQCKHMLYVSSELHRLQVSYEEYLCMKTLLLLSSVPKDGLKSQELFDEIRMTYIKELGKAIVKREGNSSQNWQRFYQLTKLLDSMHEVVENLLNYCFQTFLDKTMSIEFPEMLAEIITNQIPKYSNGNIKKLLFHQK
The target is the same in assay [14]. Put plainly: GR-EFC Redistribution (AID 451; calls by dose curve; note: potency is the fitted concentration of half-maximal effect). To be noted: CHO-K1 GR-EFC translocation, beta-gal luminescence, 2 h. In outline:
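CHO-K1 cells expressing nuclear EA and GR-ED fragments of b-gal; compounds titrated up to 46 uM final, 2 h at 37 C. GR nuclear translocation read as complemented b-gal luminescence after 1 h RT detection.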

Setting [15] is: measured here: cell count channel max response.
The mark [16] stands for this setting: measured here: lipid channel max response.

“And” between values parts separate entries of the source, which are not always exact repeats. Equal entries are not always repeated. Records with an inconclusive call do not appear. The source made the active and inactive calls. Unless noted, calls come from the whole dose curve; as a rule, active = well fitted curve in the direction sought with a large enough effect; inconclusive = small, poorly fitted or top-dose-only effect, or another doubt; inactive = no such curve, though single readings can be large; an effect the other way counts as inactive or inconclusive. Where only a bound is given, the exact number is not on record here.

Sequence of Cytochrome P450 1A2 (Homo sapiens) (P05177 whole entry, looked up): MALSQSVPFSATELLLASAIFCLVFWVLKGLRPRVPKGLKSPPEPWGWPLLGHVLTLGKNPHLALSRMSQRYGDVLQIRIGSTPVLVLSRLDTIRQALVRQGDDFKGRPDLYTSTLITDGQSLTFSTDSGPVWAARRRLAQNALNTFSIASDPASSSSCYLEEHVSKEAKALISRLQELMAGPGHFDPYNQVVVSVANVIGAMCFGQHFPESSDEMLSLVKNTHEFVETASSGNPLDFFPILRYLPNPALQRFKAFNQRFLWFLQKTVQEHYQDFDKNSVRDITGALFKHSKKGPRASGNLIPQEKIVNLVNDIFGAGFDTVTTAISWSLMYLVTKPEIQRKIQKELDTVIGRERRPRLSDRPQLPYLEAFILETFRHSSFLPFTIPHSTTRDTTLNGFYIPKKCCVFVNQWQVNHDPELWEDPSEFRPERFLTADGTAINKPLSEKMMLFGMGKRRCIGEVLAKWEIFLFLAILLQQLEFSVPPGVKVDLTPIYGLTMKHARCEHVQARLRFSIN

For the molecule `C[C@@H]1O[C@H](O[C@H]2C[C@@H](O)[C@@]3(CO)[C@H]4[C@@H](O)C[C@]5(C)[C@@H](C6=CC(=O)OC6)CC[C@]5(O)[C@H]4CC[C@]3(O)C2)[C@@H](O)[C@H](O)[C@@H]1O`, the activity change, negative = inhibition in assay [1] was -76.3% (active); in [3] (at 25.7 µM (top of the series)) it was -0.396% (inactive). For the same molecule, in assay [2], the molecule was classed as inactive. Further, the max response was -4.59% in [3] (setting [15]) and -4.25% in assay [3] (setting [16]).

`CCCCCCCCCc1ccc(O)cc1`: in [2], the molecule was called inactive. The Potency entry in assay [4] and in assay [5] was “inactive” throughout. In assay [3] (at 57.5 µM (top of the series)), the activity change, negative = inhibition is 4.47% (inactive). For the same molecule, the max response was 4.78% in assay [3] (setting [15]); 11% in assay [3] (setting [16]); 6.94% (inactive) and 6.09% (inactive) in assay [6]; -7.88% (inactive) in assay [7].

Take `C=C1CC[C@H](O)C/C1=C/C=C1\CCC[C@]2(C)[C@H]1CC[C@H]2[C@@H](C)CCCC(C)C`: in assay [3] (at 25.7 µM (top of the series)), the activity change, negative = inhibition is 0.847% (inactive). Also, the results for the max response in assay [3] (setting [15]) and in assay [3] (setting [16]) were 8.85% and 12%, respectively. In addition, the Potency result in assay [8] is “inactive”.

`CC(C)(C)[C@]1(O)C[C@@H]2OC(=O)C[C@@]23C(=O)O[C@@H]2OC(=O)[C@H](O)[C@]213`: the Potency entry in assay [9] and in assay [8] was “inactive” in each case. The activity change, negative = inhibition in assay [3] (at 57.5 µM (top of the series)) was 3.73% (inactive). The max response in assay [3] (setting [15]) was found to be 5.67%; in assay [3] (setting [16]) it was 8.55%.

As to `O=C1C(Cl)=C(Cl)C(=O)C(Cl)=C1Cl`, the result in [2] was inactive. The Potency result in [4], in assay [10] and in [5] was “inactive” throughout. Besides, the activity change, negative = inhibition in assay [3] (at 57.5 µM (top of the series)) was -9.83% (inactive). Further, the figures for the max response in [3] (setting [15]), in [3] (setting [16]) and in [6] were -3.14%, -11.5% and -6.11% (inactive), respectively. In assay [7], the Potency was 39.8 µM (active).

`CC[C@@H]1CN2CC[C@@H]1C[C@H]2[C@H](O)c1ccnc2ccc(OC)cc12`: the Potency result in assay [9] and in assay [8] was “inactive” throughout. Besides, in assay [3] (at 57.5 µM (top of the series)), the activity change, negative = inhibition is -1.21% (inactive). The max response in [3] (setting [15]) is 1.88%; in [3] (setting [16]) it was 1.41%.

As to `C[C@@]12CC[C@H](O)C[C@@H]1CC[C@H]1[C@@H]2C[C@@H](O)[C@]2(C)[C@@H](C3=CC(=O)OC3)CC[C@]12O`, the Potency entry in assay [11] and in [8] was “inactive” throughout. The molecule was called inactive in assay [12] and in [2]. Moreover, the Potency in assay [13] and in [14] was > 20.6 µM (inactive) each time. In addition, the activity change, negative = inhibition in assay [3] (at 25.7 µM (top of the series)) was -4.23% (inactive). Further, the max response is -5.31% in assay [3] (setting [15]) and -9.41% in assay [3] (setting [16]).

On to `N#Cc1c(Cl)cccc1Cl`, for which the Potency entry in assay [9], in assay [10], in [5] and in assay [8] was “inactive” each time. Also, the activity change, negative = inhibition in assay [3] (at 57.5 µM (top of the series)) was 7.12% (inactive). Besides, the max response in [3] (setting [15]) was 9.19%; in [3] (setting [16]), 14.3%; in assay [6], 0.511% (inactive); in [7], 0.0704% (inactive).

Values taken from PubChem BioAssay (NCATS).
